We go through nine compounds from PubChem BioAssay (NCI).

Holding throughout (assay): NCI-60 one-dose screen, 48 h (100 = growth as untreated, 0 = no growth, -100 = all killed)
One experiment concerns HCT-15 colon. Particulars: 10 µM unless noted.
A further experiment deals with HT29 colon. Particulars: 10 µM unless noted.
For the next experiment, the system named is SNB-75 CNS. Particulars: 10 µM unless noted.
The next experiment concerns SNB-19 CNS. Particulars: 10 µM unless noted.
Another experiment deals with U251 CNS. Particulars: 10 µM unless noted.
Another experiment deals with PC-3 prostate. Particulars: 10 µM unless noted.
The subject of the next experiment is SK-MEL-5 melanoma. Particulars: 10 µM unless noted.
In a further experiment the test system is UACC-62 melanoma. The settings on record: 10 µM unless noted.
Another experiment concerns SK-MEL-28 melanoma. Particulars: 10 µM unless noted.
In a further experiment the test system is SK-MEL-2 melanoma. The settings on record: 10 µM unless noted.
The test system of a further experiment is EKVX NSCLC. The settings on record: 10 µM unless noted.
In a further experiment the test system is UO-31 renal. Particulars: 10 µM unless noted.
Another experiment relates to TK-10 renal. The settings on record: 10 µM unless noted.
Another experiment has as its system ACHN renal. The settings on record: 10 µM unless noted.
Another experiment relates to CAKI-1 renal. The settings on record: 10 µM unless noted.
In a further experiment the test system is A498 renal. Particulars: 10 µM unless noted.
The test system of a further experiment is CCRF-CEM leukemia. Particulars: 10 µM unless noted.
In a further experiment the test system is MOLT-4 leukemia. The settings on record: 10 µM unless noted.
The test system of the next experiment is SN12C renal. The settings on record: 10 µM unless noted.
The next experiment concerns LOX IMVI melanoma. The settings on record: 10 µM.

About 83,000 compounds went through this panel and 20% of them were active in at least one assay; those are over-represented in the sample as a whole.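 Percent growth is the endpoint: 0 to 100 indicates growth inhibition (40 means 60% inhibition), 0 means no net growth, and negative values indicate cell death.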 Values without a mark were called inactive. Activity calls are given as the source filed them. The calls were made as follows: active = growth percent below 10; inactive = the rest.

In the case of `C=C1CCC2C3(C)COC(c4ccccc4F)OC3CCC2(C)C1CC(O)C1=CCOC1=O` (stereo not given), the growth in the experiment on HCT-15 colon was 9.86% (active); in the experiment with HT29 colon, 8.43% (active); with SNB-75 CNS, 43.9%; in the experiment with SNB-19 CNS, 81.5%; in the experiment on U251 CNS it was 53.4%; in the experiment on PC-3 prostate, 36.5%. Besides, the growth is 65.8% in the experiment with SK-MEL-5 melanoma; 73.6% in the experiment on UACC-62 melanoma; 47.6% with SK-MEL-28 melanoma; 17.2% in the experiment with SK-MEL-2 melanoma; 85.3% in the experiment with EKVX NSCLC; 11.7% with UO-31 renal. The growth in the experiment on TK-10 renal is 107%; in the experiment with ACHN renal, -23% (active); in the experiment on CAKI-1 renal, 66%; in the experiment on A498 renal it was 141%; in the experiment on CCRF-CEM leukemia it was 16.7%; in the experiment with MOLT-4 leukemia, 48.9%.
For the compound `O=C(O)c1ccc(-c2ccc(/C=N/NC(=O)c3[nH]c4ccc(Br)cc4c3-c3ccccc3)o2)cc1`, the growth in the experiment on HCT-15 colon is 7.24% (active); with HT29 colon, 34.5%; in the experiment on SNB-75 CNS it was -8.96% (active); with SNB-19 CNS, 13%; in the experiment on U251 CNS, 1.17% (active); in the experiment with PC-3 prostate, 20.8%. In addition, the growth in the experiment with SK-MEL-5 melanoma was -9.61% (active); in the experiment with UACC-62 melanoma it was 18%; with SK-MEL-28 melanoma, 31.1%; in the experiment with SK-MEL-2 melanoma, -16.5% (active); in the experiment with SN12C renal, 5.99% (active); in the experiment on UO-31 renal it was 24.5%. Besides, the growth is 41.2% in the experiment on TK-10 renal; 32.5% in the experiment with ACHN renal; 38.5% in the experiment on CAKI-1 renal; -0.481% (active) with CCRF-CEM leukemia; 14.1% in the experiment on MOLT-4 leukemia.
`COc1cc2c(c(OC)c1OC)C(=O)CC(c1cccc(NC(=O)c3cc(NC(=O)[C@@H](N)CO)ccc3C)c1)O2` (stereo not given in full): the growth was 110% with HCT-15 colon; 102% in the experiment on HT29 colon; 135% with SNB-75 CNS; 109% with SNB-19 CNS; 112% with U251 CNS; 107% in the experiment with PC-3 prostate. Moreover, the growth in the experiment on SK-MEL-5 melanoma was 104%; with UACC-62 melanoma, 109%; in the experiment on SK-MEL-28 melanoma, 109%; with SK-MEL-2 melanoma, 111%; in the experiment with SN12C renal, 102%; with UO-31 renal, 92%. Moreover, the growth was 105% in the experiment with TK-10 renal; 107% with ACHN renal; 99.9% in the experiment on CAKI-1 renal; 126% in the experiment on A498 renal; 102% in the experiment with CCRF-CEM leukemia; 114% with MOLT-4 leukemia.
As to `CC(=O)Nc1cccc(Nc2nc(NCc3ccccc3)c3ccccc3n2)c1`, the growth with HCT-15 colon was -87.1% (active); in the experiment with HT29 colon, -86.5% (active); with SNB-75 CNS it was -93.8% (active); in the experiment with SNB-19 CNS it was -98.3% (active); in the experiment on U251 CNS it was -76.4% (active); in the experiment on PC-3 prostate it was -73.2% (active). For the same compound, the growth in the experiment with SK-MEL-5 melanoma is -98.2% (active); in the experiment on UACC-62 melanoma it was -97.8% (active); in the experiment with SK-MEL-28 melanoma, -95.9% (active); in the experiment on SK-MEL-2 melanoma, -89.2% (active); in the experiment on EKVX NSCLC, -97.6% (active); in the experiment on UO-31 renal, -98.5% (active). The growth is -96.7% (active) with TK-10 renal; -100% (active) in the experiment on ACHN renal; -94.8% (active) with CAKI-1 renal; -99.3% (active) with A498 renal; -13.8% (active) in the experiment with CCRF-CEM leukemia; -61% (active) in the experiment with MOLT-4 leukemia.
On to `COc1ccc(C(=O)/C=C/c2c(F)cccc2Cl)cc1S(N)(=O)=O`, for which the growth in the experiment with HCT-15 colon was -11.9% (active); in the experiment with HT29 colon, 8.46% (active); in the experiment on SNB-75 CNS it was 29.7%; in the experiment on SNB-19 CNS it was 19.6%; with U251 CNS, -86.8% (active); in the experiment with PC-3 prostate, 18.8%. For the same compound, the growth with UACC-62 melanoma was 15.4%; in the experiment with LOX IMVI melanoma, -69.1% (active); with SK-MEL-28 melanoma it was -4.35% (active); with SK-MEL-2 melanoma it was 25.1%; in the experiment on EKVX NSCLC, 8.71% (active); in the experiment on SN12C renal it was 12.8%. Moreover, the growth in the experiment with UO-31 renal was 0.59% (active); in the experiment on TK-10 renal, 27.4%; in the experiment on ACHN renal, -13.8% (active); in the experiment on CAKI-1 renal it was 16.4%; with A498 renal it was 74%; in the experiment on CCRF-CEM leukemia, 6.01% (active).
For `CCN1CCN(Cc2ccc(C(=O)Nc3cccc(C#Cc4cccc5[nH]nc(N)c45)c3)cc2C(F)(F)F)CC1`, the growth in the experiment on HCT-15 colon is -87.6% (active); in the experiment with HT29 colon, -10.5% (active); in the experiment with SNB-75 CNS, -62% (active); in the experiment with SNB-19 CNS it was -88.7% (active); with U251 CNS, -94.6% (active); in the experiment on PC-3 prostate, -14% (active). Also, the growth in the experiment on UACC-62 melanoma is -74.7% (active); with LOX IMVI melanoma, -92.6% (active); in the experiment on SK-MEL-28 melanoma, -95% (active); in the experiment with SK-MEL-2 melanoma, -80.7% (active); with EKVX NSCLC, -93.1% (active); in the experiment on SN12C renal, -76.1% (active). Moreover, the growth with UO-31 renal was -94.2% (active); with TK-10 renal, -94.2% (active); in the experiment on ACHN renal, -98.2% (active); with CAKI-1 renal, -91.7% (active); in the experiment on A498 renal, -84.6% (active); in the experiment on CCRF-CEM leukemia, 3.6% (active).
For the compound `CN1CCN(c2ccc3c(c2)nc(NNC(=O)c2ncccn2)c2cccn23)CC1`, the growth was 1.47% (active) in the experiment with HCT-15 colon; 11.2% in the experiment with HT29 colon; -46.9% (active) in the experiment on SNB-75 CNS; 16.5% in the experiment with SNB-19 CNS; -38.7% (active) in the experiment on U251 CNS; 6.1% (active) in the experiment with PC-3 prostate. The growth with UACC-62 melanoma is -35.1% (active); in the experiment with LOX IMVI melanoma, -62.8% (active); in the experiment on SK-MEL-28 melanoma, -27.6% (active); in the experiment with SK-MEL-2 melanoma, -7.45% (active); in the experiment on EKVX NSCLC, -73.2% (active); in the experiment with SN12C renal, 6.25% (active). The growth is 1.76% (active) in the experiment with UO-31 renal; -87.5% (active) in the experiment with TK-10 renal; -83.7% (active) in the experiment with ACHN renal; -80.9% (active) with CAKI-1 renal; -95% (active) with A498 renal; 7.34% (active) in the experiment with CCRF-CEM leukemia.
For the compound `CC1=C(C(=O)OC(C)C)C(c2cccc(O)c2)NC(=S)N1` (stereo not given), the growth with HCT-15 colon was 106%; in the experiment on HT29 colon it was 102%; in the experiment with SNB-75 CNS, 105%; in the experiment with SNB-19 CNS, 96.8%; in the experiment with U251 CNS it was 103%; in the experiment on PC-3 prostate, 107%. The growth is 98.8% in the experiment on SK-MEL-5 melanoma; 91.3% in the experiment with UACC-62 melanoma; 103% in the experiment on SK-MEL-28 melanoma; 111% with SK-MEL-2 melanoma; 102% in the experiment on SN12C renal; 92% in the experiment with UO-31 renal. Further, the growth in the experiment on TK-10 renal was 104%; in the experiment with ACHN renal it was 98.1%; in the experiment on CAKI-1 renal it was 89.9%; with A498 renal, 125%; in the experiment with CCRF-CEM leukemia, 98.6%; with MOLT-4 leukemia it was 96.1%.
`Cc1ccc(-c2nnc3ccc(N/N=C/c4ccccc4)nn23)cc1`: the growth in the experiment with HCT-15 colon was 69.2%; in the experiment with HT29 colon it was 118%; with SNB-75 CNS it was -17% (active); with SNB-19 CNS it was 86.6%; in the experiment with U251 CNS, 75.1%; in the experiment with PC-3 prostate it was 89.3%. Further, the growth in the experiment with UACC-62 melanoma was 98.4%; in the experiment with LOX IMVI melanoma, 47.5%; in the experiment with SK-MEL-28 melanoma, 95.7%; with SK-MEL-2 melanoma, 102%; in the experiment with EKVX NSCLC, 76.9%; in the experiment on UO-31 renal, 84.5%. In addition, the growth with TK-10 renal was 104%; with ACHN renal it was 95.4%; in the experiment on CAKI-1 renal, 83.3%; in the experiment with A498 renal it was 105%; in the experiment with CCRF-CEM leukemia, 88.8%.
